Compound activity: PubChem BioAssay, several laboratories
Compounds with a hit are over-represented: about 3.8% of the library has one in this group of screens.
FGF22 binding – shifts melting point of recombinant human FGF22. recombinant FGF22 thermal shift, SYPRO orange fluorescence; percent of sucrose octasulfate shift, DMSO zero. activity (Tm shift, normalised), % at 9.99 µM. 340,000 compounds, 1.5% hits. AID 651658;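 active = mean Tm shift, scaled 0 neutral to 100 positive control, at about 1.3% or above, every replicate too, limit read from the data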
Target sequence (Q9HCT0 whole entry, looked up): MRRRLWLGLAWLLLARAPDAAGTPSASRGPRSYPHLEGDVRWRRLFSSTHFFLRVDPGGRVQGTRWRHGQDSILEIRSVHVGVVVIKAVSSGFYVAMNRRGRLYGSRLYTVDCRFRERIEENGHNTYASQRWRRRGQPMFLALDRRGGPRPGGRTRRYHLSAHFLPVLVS
ADAM17 inh – ADAM17 inhibition, QFRET primary screen | P78536 | recombinant ADAM17, EDANS/DABCYL FRET peptide cleavage | inhibition, % at 6.95 µM | 370,000 compounds, 0.83% hits;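 active = inhibition above the mean of compounds lying between control limits plus 3 SD, set per campaign, cut at about 8.5% in these data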
rRNA inh HTS – inhibits bacterial ribosomal RNA function over humanized ribosomes | E. coli WT GFP vs humanized-ribosome RFP mutants, fluorescence, 24 h; hits give low values; DMSO median 0, no signal -100 | GFP signal change (wild-type ribosome), % (test concentration not listed) | 350,000 compounds, 1.6% hits;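 active = significant combined selectivity score with lowered wild-type GFP, culture density cut under 30%, mutant RFP and density less affected; inactive = any of these conditions unmet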
ADAM10 inh – ADAM10 inhibition, QFRET primary screen. O14672. recombinant ADAM10, EDANS/DABCYL FRET peptide cleavage, 3 h. inhibition, % at 7 µM. 370,000 compounds, 0.62% hits;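 active = inhibition above a per-campaign cutoff equal to the mean of compounds falling between control-based bounds plus 3 SD, cut at about 20% in these data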
Target sequence (O14672 214-748 limits assumed): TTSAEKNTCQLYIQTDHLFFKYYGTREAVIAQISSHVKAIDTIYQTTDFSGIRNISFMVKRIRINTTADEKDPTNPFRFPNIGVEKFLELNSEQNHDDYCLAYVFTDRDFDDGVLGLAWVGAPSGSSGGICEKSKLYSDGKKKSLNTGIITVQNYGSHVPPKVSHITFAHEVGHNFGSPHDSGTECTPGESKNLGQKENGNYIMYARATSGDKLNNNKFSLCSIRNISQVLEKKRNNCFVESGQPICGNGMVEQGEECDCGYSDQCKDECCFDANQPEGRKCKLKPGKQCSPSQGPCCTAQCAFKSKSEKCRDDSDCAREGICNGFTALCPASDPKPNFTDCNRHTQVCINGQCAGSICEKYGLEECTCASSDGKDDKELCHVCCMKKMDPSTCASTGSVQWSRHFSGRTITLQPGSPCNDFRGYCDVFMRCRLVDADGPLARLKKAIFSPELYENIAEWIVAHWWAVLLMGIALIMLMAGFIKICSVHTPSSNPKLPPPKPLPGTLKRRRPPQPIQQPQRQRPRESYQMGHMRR
proKLK7 act – activates the human kallikrein-7 zymogen; P49862; purified proKLK7, EDANS-DABCYL substrate fluorescence; 100% is mature enzyme control, 0% vehicle; activation, % at 7 µM; 370,000 compounds, 0.9% hits; AID 652039;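 active = activation above the mean of all tested compounds plus 3 SD, computed per campaign excluding outliers beyond control limits, cut at about 13% in these data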
ADAM10 counter – counter-screen for ADAM17 exosite inhibitors: inhibitors of human ADAM10; AID 743256; recombinant ADAM10, EDANS/DABCYL FRET peptide cleavage, 3 h; shares compounds with ADAM17 inh; inhibition, % at 6.95 µM; 2,900 compounds, 47% hits;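 active = mean inhibition over the triplicate runs exceeds the activity threshold set in the earlier primary screen, cut at about 20% in these data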
ADAM17 confirm – human ADAM17 inhibition, confirmation. recombinant ADAM17, EDANS/DABCYL QFRET peptide cleavage. inhibition, % at 6.95 µM. AID 743257. shares compounds with ADAM17 inh. 2,900 compounds, 65% hits;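 active = mean inhibition across replicates above the hit cutoff set in the primary screen, cut at about 8.5% in these data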
Of the large screens only hits and unclear results are named; the others gave an inactive call (follow-up assays come after a bar, where shown).

O=C(N/N=C/c1cccnc1)C1CCCN(S(=O)(=O)c2ccccc2)C1 (centres undefined)	ADAM17 inh 9.2 (no result: FGF22 binding, rRNA inh HTS) | ADAM10 counter inactive | ADAM17 confirm inactive
COc1cccc(NC(=O)CC2S/C(=N\S(=O)(=O)c3ccccc3)N(c3ccccc3)C2=O)c1 (centres undefined)	ADAM17 inh 10.2 (no result: FGF22 binding, rRNA inh HTS) | ADAM10 counter inactive | ADAM17 confirm 9.8
CCc1ccc(NC(=O)C2=CC(c3ccc(OC)cc3)=NS(=O)(=O)N2C)cc1	ADAM17 inh 9.2 | ADAM10 counter 24 | ADAM17 confirm 15
Cc1ccc(C2=NS(=O)(=O)N(C)C(C(=O)Nc3ccc4c(c3)OCO4)=C2)cc1	ADAM17 inh 13 | ADAM10 counter inactive | ADAM17 confirm 14
Clc1ccc(N2COC3c4cccc5cccc(c45)C32)cc1 (centres undefined)	ADAM17 inh 9.2 (no result: FGF22 binding, rRNA inh HTS) | ADAM10 counter inactive | ADAM17 confirm inactive
Cc1ccc(-c2csc(Nc3ccccn3)n2)cc1	ADAM17 inh 9.0 | ADAM10 counter 27.3 | ADAM17 confirm 16.0
CC(=O)N(C)c1ccc(N=Nc2ccc3ncccc3c2)cc1	ADAM17 inh 9.6 | ADAM10 counter inactive | ADAM17 confirm inactive
COC(=O)[C@@H]1C[C@@]2(O)[C@H](O)[C@H](O)[C@H](O)C[C@H]2N1Cc1ccc(C(F)(F)F)cc1	ADAM17 inh 10.4 | ADAM10 counter inactive | ADAM17 confirm inactive
COc1ccc(Nc2oc(COc3ccc(OC)cc3)nc2C#N)cc1	ADAM17 inh 9.1 (no result: FGF22 binding, rRNA inh HTS) | ADAM10 counter inactive | ADAM17 confirm inactive
CC(CCc1ccccc1)NC(=O)COC(=O)c1cc(NS(=O)(=O)c2ccc(Cl)c([N+](=O)[O-])c2)ccc1O (centres undefined)	ADAM17 inh 8.7 (no result: FGF22 binding, rRNA inh HTS) | ADAM10 counter 31 | ADAM17 confirm 19
C[C@H]1CN([C@@H](C)CO)C(=O)c2cc(C#Cc3ccncc3)cnc2O[C@H]1CN(C)CC1CCCC1	none (no result: ADAM17 inh, ADAM10 inh, proKLK7 act)
O=C(CCc1c[nH]c2ccccc12)Nc1ccc(Nc2ccncc2)cc1	none
OCc1ccnc2c(O)cccc12	ADAM17 inh 8.9 (no result: FGF22 binding, rRNA inh HTS) | ADAM10 counter inactive | ADAM17 confirm inactive
CCc1nc2c(OCCC3CCCCC3)cccn2c1N(C)C(=O)c1cccs1	ADAM17 inh 9.4 | ADAM10 counter 21.1 | ADAM17 confirm 11.6
O=S(=O)(/N=C(/Nc1nc2ccccc2s1)c1ccccc1)c1ccc(F)cc1	none (no result: FGF22 binding)
Cc1ccccc1C1NC(=O)c2ccccc2O1 (centres undefined)	none
OC(COC(c1ccc(Cl)cc1)c1ccc(Cl)cc1)CN1CCN(c2ccccn2)CC1 (centres undefined)	ADAM17 inh 9.1 | ADAM10 counter 22.3 | ADAM17 confirm 13.0
CO[C@@H]1CN(C)C(=O)c2ccc(NC(=O)c3ccc(F)cc3)cc2OC[C@@H](C)N(C(C)=O)C[C@@H]1C	none (no result: ADAM17 inh, ADAM10 inh, proKLK7 act)
O=C(NCc1ccccn1)c1ccc(Cn2c(=S)[nH]c3ccc(Br)cc3c2=O)cc1	none
O=C(N=c1ccn(-c2nc3ccccc3nc2NS(=O)(=O)c2ccccc2)cc1)c1ccccc1Cl	none
CCC(=O)N1CCc2cc(Br)cc(S(=O)(=O)N(C)c3ccc(OC)cc3OC)c21	FGF22 binding 43, ADAM17 inh 10, rRNA inh HTS -30 | ADAM10 counter inactive | ADAM17 confirm inactive
COC(=O)CN=C1OC(=O)N2C(=O)C3=C4[C@@H](C[C@H]5C(=O)N(c6ccccc6)C(=O)[C@H]5[C@H]4[C@@]12Cc1ccccc1)[C@H]1C(=O)N(c2ccccc2)C(=O)[C@H]1[C@H]3C	ADAM17 inh 9.8 | ADAM10 counter inactive | ADAM17 confirm inactive
C/C=C/c1ccc([C@H]2[C@H](CO)N(C(=O)CC)[C@H]2CNC(=O)CC2CC2)cc1	none (no result: FGF22 binding, ADAM17 inh, ADAM10 inh, proKLK7 act)
Cc1ccc(SCCC(=O)Nc2ccc(Br)c(C)c2)cc1	ADAM17 inh 11.5 | ADAM10 counter 30.9 | ADAM17 confirm 17.1
C[C@H](CO)N1C[C@H](C)[C@@H](CN(C)S(C)(=O)=O)Oc2ccc(NC(=O)Nc3cccc4ccccc34)cc2CC1=O	none (no result: ADAM17 inh, rRNA inh HTS, ADAM10 inh, proKLK7 act)
CCn1c(=O)c(C(=O)Nn2c(C)nc3ccccc3c2=O)c(O)c2ccccc21	none (no result: FGF22 binding, rRNA inh HTS)
COc1cccc(CC(=O)N(Cc2ccccc2)c2ccccc2C(=O)Nc2cc(OC)ccc2OC)c1	ADAM17 inh 12.3 (no result: FGF22 binding, rRNA inh HTS) | ADAM10 counter inactive | ADAM17 confirm 13.3
Cn1nc([N+](=O)[O-])c(C(C#N)c2ccccn2)c(Cl)c1=O (centres undefined)	none
COc1ccc2oc3ccc(OC)cc3c(=O)c2c1	none (no result: FGF22 binding, rRNA inh HTS)
CN1/C(=C/C=C/c2n(C)c3cc([N+](=O)[O-])c([N+](=O)[O-])cc3[n+]2C)C(C)(C)c2ccccc21	ADAM17 inh 9.9, rRNA inh HTS -58.6 | ADAM10 counter inactive | ADAM17 confirm inactive
Cc1ccc(S(=O)(=O)Nc2nc(C)c(NC(=O)OCCCl)s2)cc1	ADAM17 inh 8.9 (no result: FGF22 binding, rRNA inh HTS) | ADAM10 counter inactive | ADAM17 confirm inactive
O=C(Nc1ccc2c(c1)OCCO2)Nc1ccc2c(c1)OCO2	none
COc1cc2c(cc1OC)C(c1ccccc1)CC2=O (centres undefined)	none
O=C(C[C@@H]1C=C[C@@H](NC(=O)c2ccc3c(c2)OCO3)[C@@H](CO)O1)NCc1ccc(Cl)cc1	none (no result: ADAM17 inh, ADAM10 inh, proKLK7 act)
COc1ccc(NS(=O)(=O)c2cc(OC)ccc2OC)cc1	none
O=C(Nc1cccc(Cl)c1)N[C@H]1CC[C@H](CCNC(=O)C2CCCCC2)O[C@H]1CO	none (no result: ADAM17 inh, ADAM10 inh, proKLK7 act)
CC(C)C[C@H](NC(=O)c1nc[nH]c1C(=O)N[C@@H](CCCCNC(=O)OC(C)(C)C)C(=O)OC(C)(C)C)C(=O)OCc1ccccc1	none
C[C@@H]1CCCCO[C@H](CN(C)C(=O)Nc2ccc(F)cc2)[C@@H](C)CN([C@@H](C)CO)C(=O)c2cc(NS(=O)(=O)c3ccc(F)cc3)ccc2O1	none (no result: ADAM17 inh, ADAM10 inh, proKLK7 act)
CC1CCc2c(C(=O)Oc3cccc(-n4cnnn4)c3)csc2C1 (centres undefined)	ADAM17 inh 8.8 (no result: FGF22 binding, rRNA inh HTS) | ADAM10 counter inactive | ADAM17 confirm 11
CCC(C)NC(=O)c1ccc2c(c1)N(Cc1ccccc1)C(=O)CS2 (centres undefined)	none
CO[C@@H]1CN(C)C(=O)c2cc(NC(=O)NC(C)C)ccc2OC[C@@H](C)N(Cc2ccc(-c3ccccn3)cc2)C[C@@H]1C	none (no result: ADAM17 inh, ADAM10 inh, proKLK7 act)
